Laboratory results taken from PubChem BioAssay.
Activity calls are given as the source filed them.

Key:
[1] = compounds binding Alexa647 anti-His antibody – biochemical, small-molecule microarray, 635 nm fluorescence, artefact control for SMM control protein annotation, primary screen (AID 1128); conditions: higher = more signal;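 further: score merges feature fluorescence with signal-to-noise for each printed compound spot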
[2] = system: Human papillomavirus type 1a E7 protein (residues 1-88); assay: HPV1a E7 small-molecule binders, primary screen, biochemical, small-molecule microarray, residues 1-88, 635 nm (AID 1129); conditions: small-molecule microarray binding, fluorescence 635 nm; higher = more signal
[3] = target: Focal adhesion kinase 1 (Homo sapiens) (UniProt Q05397); assay: PTK2 protein binding on printed compound slides – biochemical, small-molecule microarray, 635/667 nm fluorescence, BSA, DTT, primary screen (AID 1130); conditions: 635 nm fluorescence, higher = more signal;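 further: composite of spot emission at 667 nm and signal to noise over triplicate slides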
[4] = system: Fibrinogen (Alexa647-labelled); assay: Alexa647-fibrinogen binding to printed small molecules – biochemical, small-molecule microarray, 635/667 nm fluorescence, artefact control for SMM control-protein annotation, profiling panel (AID 1131); conditions: fibrinogen-A647 binding fluorescence, higher = more signal;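 further: z-score merges 667 nm fluorescence with per-spot signal-to-noise over triplicate slides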
[5] = target: Follistatin (Homo sapiens) (UniProt P19883); assay: FST protein binding to printed compounds – biochemical, small-molecule microarray, 635/667 nm fluorescence, primary screen (AID 1132); conditions: 635 nm fluorescence, higher = more signal
[6] = target: Fibroblast growth factor 2 (Homo sapiens) (UniProt P09038); assay: basic fibroblast growth factor binding to printed compounds – biochemical, small-molecule microarray, 635/667 nm fluorescence, primary screen (AID 1133); conditions: FGF2, fluorescence 635/667, higher = more signal
[7] = JC-1 mitochondrial potential readout, lung cancer cells – cell-based, A549, JC-1 fluorescence, basal, 24 h, 100 nL, profiling panel (AID 1138); conditions: higher = more signal;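 further: A549 lung adenocarcinoma cells under basal conditions with no added stimulus; test concentration not given here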
Lefty1 = Lefty1 protein binding to printed compounds – biochemical, small-molecule microarray, 635/667 nm fluorescence, primary screen (AID 1139); conditions: fluorescence 635/667, higher = more signal
[8] = system: wheat germ agglutinin (Triticum aestivum), Alexa647-labelled; assay: Alexa647-WGA lectin binding to printed small molecules – biochemical, small-molecule microarray, 635/667 nm fluorescence, artefact control for SMM control-protein annotation, profiling panel (AID 1140); conditions: WGA-A647 binding, 635 nm fluorescence, higher = more signal;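 further: score merges 667 nm feature emission with signal to noise over triplicate slides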
[9] = target: Luciferin 4-monooxygenase (Photinus pyralis) (UniProt P08659); assay: inhibition of purified Photinus pyralis luciferase – biochemical, luminescence, purified enzyme, 2006 set, primary screen (AID 1141); conditions: purified firefly luciferase, SteadyGlo luminescence, 30 min; higher = more signal, called active from +8 up or from −8 down;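 further: cell-free assay with purified firefly luciferase at 100 ng per well in PBS; test concentration not given here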
Sequence of Luciferin 4-monooxygenase (Photinus pyralis) (P08659 whole entry, looked up): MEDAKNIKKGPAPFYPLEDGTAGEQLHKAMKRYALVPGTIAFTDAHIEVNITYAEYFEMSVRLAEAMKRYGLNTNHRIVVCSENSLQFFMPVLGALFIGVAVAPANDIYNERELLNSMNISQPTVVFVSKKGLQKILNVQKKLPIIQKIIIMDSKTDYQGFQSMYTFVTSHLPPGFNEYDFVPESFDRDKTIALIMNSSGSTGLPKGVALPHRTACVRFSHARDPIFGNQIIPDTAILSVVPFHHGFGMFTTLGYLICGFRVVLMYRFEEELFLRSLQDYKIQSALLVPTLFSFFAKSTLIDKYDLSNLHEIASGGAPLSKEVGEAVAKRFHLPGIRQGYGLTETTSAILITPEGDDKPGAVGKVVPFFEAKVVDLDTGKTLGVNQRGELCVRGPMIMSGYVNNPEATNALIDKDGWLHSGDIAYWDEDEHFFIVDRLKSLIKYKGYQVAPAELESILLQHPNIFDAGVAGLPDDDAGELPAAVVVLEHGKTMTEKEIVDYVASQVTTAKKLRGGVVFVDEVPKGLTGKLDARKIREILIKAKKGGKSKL

Sequence of Follistatin (Homo sapiens) (P19883 whole entry, looked up): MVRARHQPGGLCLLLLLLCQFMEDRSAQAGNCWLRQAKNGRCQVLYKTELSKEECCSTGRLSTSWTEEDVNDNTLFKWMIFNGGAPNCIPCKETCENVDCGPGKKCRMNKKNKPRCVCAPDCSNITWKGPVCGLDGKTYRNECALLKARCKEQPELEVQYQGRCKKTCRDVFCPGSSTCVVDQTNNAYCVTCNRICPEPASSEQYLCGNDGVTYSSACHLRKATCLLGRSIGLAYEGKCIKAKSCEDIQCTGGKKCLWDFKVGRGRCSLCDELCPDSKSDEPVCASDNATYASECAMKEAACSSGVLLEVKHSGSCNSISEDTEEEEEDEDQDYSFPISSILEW
Sequence of Fibroblast growth factor 2 (Homo sapiens) (P09038 whole entry, looked up): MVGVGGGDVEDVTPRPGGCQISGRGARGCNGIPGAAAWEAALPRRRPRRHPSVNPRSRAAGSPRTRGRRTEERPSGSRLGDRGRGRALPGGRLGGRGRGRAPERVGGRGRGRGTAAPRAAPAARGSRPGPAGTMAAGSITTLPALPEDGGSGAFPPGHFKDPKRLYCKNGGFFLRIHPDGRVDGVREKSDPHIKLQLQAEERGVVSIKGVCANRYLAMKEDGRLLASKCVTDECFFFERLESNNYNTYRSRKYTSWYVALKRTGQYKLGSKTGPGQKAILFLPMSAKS
Sequence of Focal adhesion kinase 1 (Homo sapiens) (Q05397 whole entry, looked up): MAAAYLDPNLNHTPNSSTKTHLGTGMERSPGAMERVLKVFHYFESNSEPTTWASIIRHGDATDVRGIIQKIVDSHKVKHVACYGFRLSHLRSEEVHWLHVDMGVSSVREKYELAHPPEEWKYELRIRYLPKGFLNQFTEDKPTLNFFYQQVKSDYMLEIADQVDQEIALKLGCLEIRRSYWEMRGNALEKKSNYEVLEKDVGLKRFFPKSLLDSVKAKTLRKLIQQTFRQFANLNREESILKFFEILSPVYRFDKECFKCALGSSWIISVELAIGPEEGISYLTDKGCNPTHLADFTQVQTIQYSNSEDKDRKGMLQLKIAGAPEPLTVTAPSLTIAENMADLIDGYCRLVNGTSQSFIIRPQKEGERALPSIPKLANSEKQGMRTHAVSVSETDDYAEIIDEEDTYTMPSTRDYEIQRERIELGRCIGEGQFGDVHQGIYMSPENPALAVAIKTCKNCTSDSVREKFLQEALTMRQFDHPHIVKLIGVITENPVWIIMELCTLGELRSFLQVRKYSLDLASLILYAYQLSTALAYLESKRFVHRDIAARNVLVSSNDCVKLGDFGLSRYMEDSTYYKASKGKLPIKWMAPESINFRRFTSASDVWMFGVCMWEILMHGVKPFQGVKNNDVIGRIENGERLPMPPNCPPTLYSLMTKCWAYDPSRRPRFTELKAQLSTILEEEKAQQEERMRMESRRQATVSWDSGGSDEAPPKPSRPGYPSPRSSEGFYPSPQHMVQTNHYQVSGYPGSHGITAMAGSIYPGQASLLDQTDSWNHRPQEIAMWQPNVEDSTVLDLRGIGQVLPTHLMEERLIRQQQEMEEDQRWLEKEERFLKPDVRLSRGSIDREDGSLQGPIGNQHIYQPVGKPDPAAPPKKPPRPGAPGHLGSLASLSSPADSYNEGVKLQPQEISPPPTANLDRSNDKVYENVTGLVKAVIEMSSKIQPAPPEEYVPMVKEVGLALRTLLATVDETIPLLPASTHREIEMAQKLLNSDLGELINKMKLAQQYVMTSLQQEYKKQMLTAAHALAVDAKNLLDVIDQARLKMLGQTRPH

Structure (SMILES)	composite z-score [1]	composite z-score [2]	composite z-score [3]	composite z-score [4]	composite z-score [5]	composite z-score [6]	z-score [7]	composite z-score (Lefty1)	composite z-score [8]	z-score [9]
Cc1ccc(S[C@]2(C(=O)NCc3ccccc3)CC(=O)N(Cc3ccccc3C(F)(F)F)[C@@H]2c2ccc(CO)cc2I)cc1	1.53	-0.645	0.258	-0.201	0.0443	-0.402	1.28	-1.25	0.0776	-0.913 (inactive)
CCCCCN1CC=CC23O[C@@H]4/C=C\CCCOC(=O)C4[C@H]2C(=O)N(CCO)[C@@H]3C1=O (stereo not given in full)	2.49	0.87	1.15	-0.728	-0.274	-0.0388	-0.953	0.126	0.759	-2.06 (inactive)
O=C(NC1CC1)[C@@H]1c2ccccc2C(=O)N(C2CCCCC2)[C@H]1c1ccc(CO)cc1	1.86	1.15	0.498	-0.518	0.27	-0.027	0.116	-0.413	0.063	0.0436 (inactive)
COc1cc(CO)cc(I)c1O[C@H]1C=C(C(=O)NCCO)C[C@@H](N(CCN2CCOCC2)C(=O)C2CCCO2)[C@@H]1O (stereo not given in full)	0.0704	0.413	0.192	-0.0246	0.132	0.144	1.48	0.159	-0.139	-0.91 (inactive)
C=C(CCCC)/C(=C/C[C@@H](OC(C)=O)c1ccc(OCCO)cc1)c1cc(C(=O)OC)ccc1OC	-0.435	0.858	0.304	-0.156	0.335	-0.0009	1.85	0.548	0.94	-1.07 (inactive)
CC1(C)OB(/C=C\CC(OC(=O)c2ccncc2)c2ccccc2)OC1(C)C (stereo not given)	1.33	0.22	-0.113	-0.857	-0.397	-1.03	-0.242	-1.2	-1.28	-0.0512 (inactive)
O=C1OC[C@@H](c2ccccc2)n2cc(/C=C/c3ccccc3)cc21	0.353	-0.58	-0.102	0.5	-0.324	-0.574	-0.512	-0.0599	-0.328	0.287 (inactive)
C=CC[C@H](O)c1ccc(O)c(F)c1	-0.234	-1.35	-0.677	-2.61	-1.28	-0.975	0.414	-0.618	-0.318	-0.857 (inactive)
CC(C)(C)OC(=O)CC[C@]1(C(=O)N2CCOCC2)COC(c2ccc(OCCCO)cc2)=N1	2.44	0.882	0.427	0.507	-0.0198	-0.225	1.62	-0.692	0.672	-1.06 (inactive)
COC(=O)c1c2oc(c1C(=O)OC)C(=O)N[C@H](Cc1ccccc1)Cn1cc(nn1)C1(CCCCC1)NC(=O)N[C@H](CO)CC2	0.633	-0.594	0.714	-0.252	-0.328	0.94	-0.318	0.114	0.722	0.181 (inactive)
CCOC(=O)C1=C[C@@H](C(C)(C)C)N(S(=O)(=O)c2ccc(C)cc2)[C@H]1c1ccc(OC)cc1	0.772	1.22	1.62	1.02	0.688	0.387	2.61	0.554	0.782	1.95 (inactive)
C=C(C)C1CN([C@H](CO)c2ccccc2)C(=O)/C1=C\c1ccccc1 (stereo not given in full)	-0.288	0.145	-0.234	0.237	0.803	1.14	-1.06	-0.0605	0.726	0.264 (inactive)
C=CCNC(=O)[C@@H]1[C@H]2C(=O)O[C@H](c3ccccc3)[C@H](c3ccccc3)N2[C@H](c2ccc(O)cc2)[C@@]12C(=O)Nc1ccc(C#CC3=CCCCC3)cc12	0.844	1.18	0.721	0.668	1.24	0.494	0.22	1.43	1.06	-0.806 (inactive)
CC(C)N1CC=CC23O[C@@H]4/C=C\CCCOC(=O)C4[C@H]2C(=O)N(C(C)CO)[C@@H]3C1=O (stereo not given in full)	-0.201	-0.829	-0.246	-1.91	-0.755	-1.31	0.0728	-0.246	0.33	0.281 (inactive)
C=C(COC)C(=O)CC[C@H](OC(C)=O)c1ccccc1OCCO	0.342	-0.538	0.253	-0.674	1.26	1.73	0.0429	1.13	-0.368	-1.61 (inactive)
CCOC(=O)C[C@H]1[C@H](OC(=O)c2ccc(-c3ccccc3)cc2)[C@@H](NC(=O)C2CCCCC2)c2cc(OCCCO)ccc2N1C(=O)Cc1ccc(OC)cc1	0.132	0.365	0.106	0.267	0.2	0.345	0.47	0.867	0.229	0.347 (inactive)

Structure (SMILES)	composite z-score [1]	composite z-score [2]	composite z-score [3]	composite z-score [4]	composite z-score [5]	composite z-score [6]	z-score [7]	composite z-score (Lefty1)	composite z-score [8]	z-score [9]
COCCCNC(=O)[C@]1(Cc2ccccc2CN=[N+]=[N-])N=C(c2ccc(OCCCO)cc2)O[C@@H]1c1ccccc1N=[N+]=[N-]	2.6	1.2	0.641	0.927	0.564	0.854	0.398	-0.108	1.2	-6.03 (inactive)
COc1ccc(CCNC(=O)[C@@]2(C)c3ccccc3C(=O)N(Cc3ccc(OC(F)(F)F)cc3)[C@H]2c2ccc(CO)cc2)cc1	-0.0781	1.21	1.13	0.576	1.3	1.76	0.791	0.268	0.375	-0.629 (inactive)
C=CCOC(=O)[C@H]1[C@@H]2C(=O)O[C@@H](c3ccccc3)[C@@H](c3ccccc3)N2[C@@H](c2ccc(OCCOC(=O)[C@@H]3C[C@@H]4C(=O)N[C@@H](Cc5ccccc5)C(=O)N4[C@@H]3c3ccc(O)cc3)cc2)[C@]12C(=O)Nc1ccc(I)cc12	1.15	1.15	0.307	-0.0558	1.4	1.25	-1.28	0.924	0.0495	-0.409 (inactive)
COc1cc(Cc2cc3c(c(CCc4ccccc4)n2)[Si](C(C)C)(C(C)C)O[C@H]3c2ccccc2)cc(OC)c1OC	-0.133	-1.36	-0.114	0.0047	0.214	-0.392	-1.64	-0.261	-0.192	-0.0946 (inactive)
COC(=O)c1ccc(OC)c(/C=C\CC(OC(=O)c2ccncc2)c2ccccc2)c1 (stereo not given)	0.429	-0.0099	-0.111	-0.237	1.1	1.22	1.64	0.904	0.947	-1.89 (inactive)
C=C(CCCC)C(=O)CC[C@H](OC(=O)c1ccccc1-c1ccccc1C(=O)O)c1cccc(OCCO)c1	-0.413	-0.298	-0.194	-0.435	-0.0662	0.591	0.15	0.191	-0.373	-0.755 (inactive)
CCCCCN1CC=CC23O[C@@H]4/C=C\CCCOC(=O)C4[C@H]2C(=O)N(CCCCCO)[C@@H]3C1=O (stereo not given in full)	0.163	-0.766	-0.565	-0.832	-0.38	-1.11	0.27	-0.0788	-0.662	-3.1 (inactive)
C=C(COC)C(=O)CC[C@@H](OC(=O)c1ccccc1-c1ccccc1C(=O)O)c1ccccc1OCCO	0.116	1.15	-0.267	0.599	1.29	1.64	-0.0562	0.922	-0.272	-6.94 (inactive)
CC1C2C(CCCO)=CC(C3C(=O)N(C)C(=O)C23)N1Cc1cccc(OC(F)(F)F)c1 (stereo not given)	0.503	1.2	0.849	0.971	0.301	0.303	-0.703	0.286	0.877	-1.02 (inactive)
C=CC[C@H](O)c1ccc(O)c2ccccc12	1.02	0.604	0.126	0.24	1.4	1.49	-0.0561	1.26	0.742	-2.47 (inactive)
[N-]=[N+]=NCc1ccccc1C[C@@]1(C(N)=O)N=C(c2ccc(OCCCO)cc2)O[C@@H]1c1ccccc1N=[N+]=[N-]	1.16	1.24	0.0254	0.991	0.102	-0.131	0.306	-0.804	0.68	-5.46 (inactive)
[N-]=[N+]=NCc1ccccc1[C@H]1OC(c2ccc(OCCCO)cc2)=N[C@@]1(CCS(=O)(=O)c1ccccc1)C(=O)O	0.583	0.667	0.476	1.03	0.0192	-0.119	-0.959	-0.182	0.169	-6.31 (inactive)
COC(=O)[C@H]1N=C(c2ccc(OCCCO)cc2)O[C@H]1c1ccccc1N=[N+]=[N-]	0.608	1.16	2.19	0.936	0.562	-0.0231	-0.512	-0.401	0.733	-19.2 (active)
O=C1C2C=CC(C(O)c3ccccn3)N(Nc3ccc([N+](=O)[O-])cc3)C2C(=O)N1c1ccccc1 (stereo not given)	0.344	1.16	0.427	1.02	0.336	0.292	-0.378	-0.43	1.05	0.654 (inactive)
COCCCNC(=O)[C@@]1(Cc2ccccc2I)c2ccccc2C(=O)N(Cc2ccccc2OC)[C@H]1c1ccc(CO)cc1	3.03	1.18	0.0958	0.198	-0.268	-0.39	1.93	-1.26	0.214	-0.773 (inactive)
C=C(C(=O)CC[C@@H](OC(=O)c1ccccc1-c1ccccc1C(=O)O)c1ccc(OCCO)cc1)C(C)C	1.19	0.977	-0.118	0.691	1.2	1.77	0.58	1.26	0.889	-2.66 (inactive)
